Compound activity from PubChem.
The list is not random: actives were taken first. Their share in the collection is about 3.5%.
FBW7 act: human FBW7 E3 ligase activation, primary screen; Q969H0; AlphaScreen FBW7–phospho-cyclin E peptide binding, activator screen; normalized activity (activation), % at 26.1 µM; actives 0.13% (n = 650,000); AID 1259310; in the data active = normalized activity above about 1.9%;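 note: purified mutant Fbw7 with reduced substrate affinity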
MITF primary: inhibitors of human MITF. AlphaScreen MITF homodimerization, bead proximity signal. inhibition, % at 2.6 µM. O75030. actives 0.91% (n = 650,000); in the data active = inhibition above about 50%;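 note: 0% = vehicle wells with protein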
Target sequence (O75030 whole entry, looked up): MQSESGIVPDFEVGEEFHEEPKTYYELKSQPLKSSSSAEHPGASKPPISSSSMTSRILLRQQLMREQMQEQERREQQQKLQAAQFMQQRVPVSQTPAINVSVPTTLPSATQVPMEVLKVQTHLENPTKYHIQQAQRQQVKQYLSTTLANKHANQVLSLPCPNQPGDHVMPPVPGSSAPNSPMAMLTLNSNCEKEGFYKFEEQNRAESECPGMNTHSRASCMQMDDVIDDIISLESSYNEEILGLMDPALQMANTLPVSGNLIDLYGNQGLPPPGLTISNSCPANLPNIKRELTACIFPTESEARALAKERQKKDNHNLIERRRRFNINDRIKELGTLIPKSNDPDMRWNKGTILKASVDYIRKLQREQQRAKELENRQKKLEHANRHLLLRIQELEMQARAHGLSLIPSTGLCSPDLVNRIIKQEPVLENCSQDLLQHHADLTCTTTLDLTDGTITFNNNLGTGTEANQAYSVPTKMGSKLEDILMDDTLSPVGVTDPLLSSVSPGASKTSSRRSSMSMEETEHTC
TEAD-YAP inh: TEAD-YAP interaction inhibition; inhibition, % at 9.12 µM; AID 1259422; HEK-TIYL cells, TEAD-Gal4/YAP UAS-luciferase luminescence; actives 1.4% (n = 640,000); in the data active = inhibition above about 32%;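 note: 0% = median of test compound wells and 100% = reference inhibitor wells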
GPR151 activ: activators of human GPR151; Q8TDV0; PathHunter beta-arrestin GPR151 cells, luminescence; activation, % at 11.2 µM; actives 1% (n = 650,000); AID 1508602; in the data active = activation above about 4.9%;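 note: 0% = median of compound wells and 100% = cells with positive control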
An asterisk follows results filed as active.

SMILES	FBW7 act	MITF primary	TEAD-YAP inh	GPR151 activ
Cc1ccc(C(=O)Nc2cccc(OC(=O)c3cc(S(=O)(=O)N4CCOCC4)ccc3Cl)c2)cc1	0	1	83*	-6
CCOC(=O)c1csc2c1CCC/C2=N/O	0	-6	51*	0
CC(=O)c1[nH]c(C)c(C(=O)Nc2cc(Cl)ccc2C)c1C	0	17	-1	0
Oc1c(C(Nc2cccnc2)c2cccs2)ccc2cccnc12 (stereo unspecified)	0	3	27	1
CNc1nc2cc([N+](=O)[O-])c([N+](=O)[O-])cc2nc1NC	0	9	57*	0
Cc1cc([N+](=O)[O-])ccc1NC(=O)CCCOc1ccc(Cl)cc1Cl	0	3	-1	0
O=C(N=C1N=C2C=CC(Cl)=CN2Cc2ccccc21)c1ccco1	0	6	-43	-7
COC(=O)NC1CC(C)CC(C)(C)C1 (stereo unspecified)	0	-5	0	0
O=C(CC1CCCC1)NCC1CCC2(CCN(C(=O)c3ccc(F)cc3)CC2)O1 (stereo unspecified)	2.0*	25	12	1
CCC(C)OC(=O)C1=C(C)NC2=C(C(=O)CC(c3ccc(Cl)cc3)C2)C1c1cccc(Cl)c1 (stereo unspecified)	1.9*	11	6	1
O=C(Nc1ccc(O)cc1)c1sc2ccccc2c1Cl	0	3	87*	-2
CCOc1ccc(Nc2nc(NCc3ccccc3)c3ccccc3n2)cc1	0	1	33*	3
Cn1nc(CC(=O)Nc2ccc(F)cc2Cl)c2ccccc2c1=O	0	-13	46*	1
CCCS(=O)(=O)c1ncc(Cl)c(C(=O)Nc2ccc(OC)cc2)n1	1	16	34*	-2
COc1ccc(Br)cc1C(=O)N/N=C/c1ccc(C)o1	1	6	8	-1
COC(=O)C1=C(C)NC2=C(C(=O)CC(c3cccs3)C2)C1c1cc(OC)ccc1OC (stereo unspecified)	0	-5	33*	3
COC(=O)c1ccc(C2SCC(=O)N2c2ccc(Br)cc2)cc1 (stereo unspecified)	0	0	-9	0
COc1ccc(-c2nc(NCCO)c3ncn(C(C)C)c3n2)cc1	0	5	8	1
COc1ccc(CN2CCN(S(=O)(=O)c3ccccc3[N+](=O)[O-])CC2)cc1	0	38	4	0
NC(=O)N1CCN(c2ccc(C(F)(F)F)cc2[N+](=O)[O-])CC1	0	6	-11	3
COC(=O)c1cn[nH]c1NC(=S)Nc1c(C)cccc1C	0	-1	-6	-1
OCc1ccc(-c2ncn(-c3ccc(Nc4nccc(-c5cc(F)cc(N6CCOCC6)c5)n4)cc3)n2)nc1	0	-1	83*	0
O=C(CN1C(=O)NC2(CCOc3ccccc32)C1=O)Nc1ccc(N2CCCCC2)cc1 (stereo unspecified)	0	6	-7	4
CN1CCN(C(c2ccc(F)cc2)c2ccc3cccnc3c2O)CC1 (stereo unspecified)	0	33	84*	0
COC(=O)c1sc2ccccc2c1NC(=O)c1ccc(C(=O)c2ccccc2)cc1	0	11	7	2
SMILES	FBW7 act	MITF primary	TEAD-YAP inh	GPR151 activ
Cc1ccccc1OCC(=O)Nc1ncc(Cc2ccc(F)cc2)s1	0	-6	51*	-1
O=C(CC(NCCCN1CCOCC1)C(=O)O)Nc1ccc(Cl)cc1 (stereo unspecified)	0	-11	2	1
C/C(Cl)=C/Cn1c(NCCc2ccccc2)nc2c1c(=O)n(C)c(=O)n2C	0	-1	6	0
COc1cc(C2Nc3ccc4ncccc4c3C3=C2C(=O)CCC3)ccc1OC(C)=O (stereo unspecified)	0	-3	52*	0
COc1cc(/C=C2\NC(=S)NC2=O)ccc1O	0	26	31	-1
N#C/C(=C\c1ccc(O)c(O)c1)C(=O)Nc1ccccc1	0	-11	-7	-3
O=C(/C=C/c1ccco1)Nc1ccccn1	-2	1	51*	-7
COc1cccc(/C=N/NC(=O)c2cncc(Br)c2)c1O	0	90*	80*	-5
O=S1(=O)c2cccc3cccc(c23)N1Cc1csc(-c2ccccc2)n1	0	1	-9	1
Cc1ccc(Oc2nc3ccccn3c(=O)c2/C=C(\C#N)C(=O)N2CCOCC2)c(C)c1	0	4	34*	0
CCOC(=O)C1CCCN(c2c(NCCCc3ccccc3)c(=O)c2=O)C1 (stereo unspecified)	0	6	-13	0
COc1cc2c(c(OC)c1OC)-c1ccc(OC)c(=O)cc1[C@@H](NC(C)=O)CC2	0	16	58*	-1
CCOC(=O)C1CCCN(Cc2ccccc2)C1 (stereo unspecified)	0	6	-8	-1
COc1ccc(C(=O)NCc2ccc(S(N)(=O)=O)cc2)cc1OC	2.4*	12	0	1
CCOC(=O)c1[nH]c(C)c(CNc2cc(OC)ccc2OC)c1C	0	12	50*	0
CC(=O)c1ccc(Nc2cnn(C34CC5CC(CC(C(=O)O)(C5)C3)C4)c(=O)c2Cl)cc1	0	-1	9	0
COc1ccc(CN2CCC(N3CCCCC3)CC2)cc1OC	0	38	7	-1
CCCn1cnc2c(-c3ccc(F)cc3)nsc2c1=O	0	-5	-40	-1
Nc1cc2c3c(c1)C(c1ccccc1)CCN3CCC2c1ccccc1 (stereo unspecified)	6.3*	-3	24	0
COc1ccc(C(Nc2ccccn2)c2ccc3cccnc3c2O)cc1 (stereo unspecified)	-1	36	86*	1
c1cc(Nc2nc(Nc3ccc4c(c3)OCO4)c3[nH]cnc3n2)ncn1	27*	9	-27	0
COCCn1c(C)cc(C(=O)CSc2nnc(-c3ccc4c(c3)OCO4)o2)c1C	0	1	-1	-3
CC1CC(C)(C)NC(=S)N1CCC(=O)NCCN1CCCc2ccccc21 (stereo unspecified)	0	10	2	1
Cc1nn(C)cc1CN1CCN(CC(C)C)C(CCO)C1 (stereo unspecified)	0	-7	-4	-2
COc1ccc(-c2nnn(CCOc3ccccc3)n2)cc1OC	0	4	-1	-1
SMILES	FBW7 act	MITF primary	TEAD-YAP inh	GPR151 activ
Cc1ccc(OCCn2ccnc2)c(C)c1	0	0	6	-1
O=C(NC1CCC(CC2CCC(NC(=O)c3ccncc3)CC2)CC1)c1ccncc1 (stereo unspecified)	0	-9	32*	0
COc1cc(OC)nc(CSCCNC(=O)c2c(F)cccc2F)n1	1	15	4	-1
CCOc1ccc(Nc2nc(-c3c(C)nc4sccn34)cs2)cc1	0	10	61*	-1
CCC(C)C1(c2ccccc2)SC(NC(C)=O)=NN1C(C)=O (stereo unspecified)	0	9	38*	-1
Cc1ccc2nc(C)c3c(c2c1)OC(CBr)C3 (stereo unspecified)	0	-7	11	1
C#CCOc1ccc(/C=C2/C(=O)ON=C2C)cc1	0	58*	10	1
O=Cc1cccc(-c2ccc(N3CCOCC3)nc2)c1	0	7	47*	-3
